High-throughput results from PubChem BioAssay.
Only some compounds are listed: those with a hit (about 3.6% of all), similar ones and a draw of the others.
Mm-Cpn inhibitor: M. maripaludis TRiC chaperonin inhibition; 330,000 compounds, 0.031% hits; Potency, µM (titrated, usually from 76.9 µM), for the others: at the highest dose activity, negative = inhibition, usual class: inhibitors; purified Mm-Cpn ATPase, ADP Transcreener TR-FRET; further: on the % scale 0 is the no-effect control and ±100 the full control effect; nearly all actives have a fitted effect of over 80% in size
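Measured: ADP formation by purified Mm-CPN. Conditions: 25 nM protein, 10 uM ATP, Tris pH 7.4 with Mg2+, K+ and DTT, 37°C for 30 min. Detection: Transcreener HTRF after 30 min at room temperature.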
TDP43 rescue: rescues yeast growth from TDP-43 toxicity; TDP-43 expressing yeast growth rescue, BacTiter-Glo, 24 h; Potency, µM (top dose mostly 46.1 µM), for inactives: at the top dose growth rescue (activation), actives largely listed as activators; 410,000 compounds, 1.8% hits; further: % of control where 0% means no effect; nearly all actives have a fitted effect of over 50% in size
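Yeast expressing TDP-43 (pregrown in raffinose, seeded at OD600=0.02 in galactose medium) exposed to compounds 24 hr at 30 deg C. Growth read by BacTiter-Glo luminescence; rescue of toxicity appears as increased signal.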
FUS yeast rescue: FUS proteinopathy suppression in yeast | S. cerevisiae FUS-expressing, growth rescue, OD600, 24 h | 390,000 compounds, 0.24% hits | AID 1347120 | Potency, µM (highest dose often 76.6 µM), actives largely listed as activators;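 further: plate controls were DMSO vehicle for no effect and reference control for full effect; nearly all actives have a fitted effect of over 55% in size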
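Absorbance at 600 nm, taken 24hr after compound addition, measured rescue of FUS-yeast growth at 30C. Induction used 2% galactose with seeding at OD 0.005. Controls: CP55940 from 92uM final, DMSO only.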
Abeta yeast res: restores growth of yeast expressing A-beta42 peptide. yeast expressing A-beta42, growth rescue, OD600, 48 h; response scale: 0% DMSO, 100% iron-clioquinol control. Potency, µM (top dose mostly 46.1 µM), usual class: activators. 410,000 compounds, 0.063% hits. AID 1347071; further: nearly all actives have a fitted effect of over 55% in size
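Growth rescue measured by 600 nm absorbance after 48 h yeast culture at 30 C with compound. Values normalized between DMSO and an equimolar ferric chloride plus clioquinol control.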
ClpP mod: qHTS Assay for Activators of ClpP; ATP-dependent Clp protease proteolytic subunit (Bacillus subtilis (strain 168)), P80244; purified B. subtilis ClpP, FRET peptide cleavage, 20 min; Potency, µM (highest dose often 57.5 µM), for the others: at the highest dose activity change, negative = active; 340,000 compounds, 1.9% hits; active means well fitted falling curve with a large enough effect; inconclusive means small, poorly fitted or top-dose-only effect; inactive means no such curve, though single readings can be large or run the other way; further: the source files actives as falling curves though it sought activators and does not explain the sign; nearly all actives have a fitted effect of over 65% in size
Target sequence (P80244 whole entry, looked up): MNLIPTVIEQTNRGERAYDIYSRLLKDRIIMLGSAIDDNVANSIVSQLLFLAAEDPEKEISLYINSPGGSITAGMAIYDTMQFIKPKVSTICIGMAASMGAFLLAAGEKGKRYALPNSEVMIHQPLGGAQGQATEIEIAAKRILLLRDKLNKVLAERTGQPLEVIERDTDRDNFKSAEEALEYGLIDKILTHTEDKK
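ClpP 10 microg/mL final, pH 8 Tris/KCl buffer with BSA, glycerol, Tween-20; compound pinned in; FRET-FV substrate; RT 20 min; Ex320/Em430; ΔFRET vs ADEP 5.8 microM, DMSO, no enzyme.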
aSyn yeast inh: inhibitors of alpha-synuclein toxicity in yeast | 370,000 compounds, 0.14% hits | AID 652106 | Yeast expressing alpha-synuclein, growth rescue, BacTiter-Glo, 24 h | Potency, µM (top dose mostly 46.1 µM), for inactives: at the top dose growth rescue (activation), usual class: activators; further: % of control where 0% means no effect; nearly all actives have a fitted effect of over 65% in size
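Galactose-induced alpha-syn yeast (OD600=0.02, raffinose-pregrown) + pinned cpd, 24 hr, 30 deg C; growth by BacTiter-Glo luminescence. Growth restoration scores as activation.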
* = called active by the depositor; i = inactive; ? = inconclusive; . = no result shown; [ ] = dose if it differs, or a comment. Unless noted, the call rests on the fitted dose curve; in most records, active means well fitted curve in the direction sought with a large enough effect; inconclusive means small, poorly fitted or top-dose-only effect, or another doubt; inactive means no such curve, though single readings can be large; an effect the other way counts as inactive or inconclusive. Potency means the concentration at half of the fitted maximal effect.

SMILES	Mm-Cpn inhibitor	TDP43 rescue	FUS yeast rescue	Abeta yeast res	ClpP mod	aSyn yeast inh
O=C(Nc1cc(S(=O)(=O)N2CCOCC2)ccc1N1CCCC1)c1cc2c(s1)CCCC2	.	.	i	.	.	.
COCc1cc(C)nc2sc(C(=O)OC)c(N)c12	-2%	13µM*	i	i	-1%	1%
O=C(Nc1cccc(-c2csc(Nc3cccc(C(F)(F)F)c3)n2)c1)c1ccccc1	-10%	18µM*	i	i	-7%	-23%
O=C(O)c1ccc(N/N=C/c2ccc(-c3cccc(Cl)c3)o2)cc1	1%	18µM*	i	i	-21%	-16%
Cc1ccc(NC(=O)CC2SC(=O)N(c3ccccc3)C2=O)cc1 (centres undefined)	1%	20µM*	i	i	28µM*	5%
O=C(NCc1ccc(Cl)cc1)c1cc(-c2cccs2)on1	0%	-15%	i	i	1%	5%
COc1cccc(N2C(=O)CSC23C(=O)N(CC(=O)NCc2ccc(C)cc2)c2ccccc23)c1 (centres undefined)	.	24%	i	i	-1%	1%
CNc1c(Br)cc(C(O)C2=CCc3ccccc32)cc1Br (centres undefined)	.	.	.	.	-1%	?
Cc1nc(N)c(C#N)c(-c2ccc3c(c2)OCO3)c1C	-1%	13%	i	i	-3%	0%
CCOc1ccc(C(=O)NCCc2sc(-c3ccc(F)cc3)nc2C)cc1	.	6%	i	i	25µM*	.
CCCCc1cc(=O)oc2c(C)c(OCC(=O)N3CCC(C(=O)O)(c4ccccc4)CC3)ccc12	2%	12%	28µM*	i	4%	-10%
COc1ccc(-c2cn3cc(Cl)ccc3n2)cc1OC	1%	12%	.	i	?	-14%
COc1ccccc1CC(=O)NO	.	.	.	.	0%	?
COc1cccc(CNC(=O)C(=O)NCC(c2ccco2)S(=O)(=O)c2cccs2)c1 (centres undefined)	.	20%	i	i	2%	.
COc1ccc(-n2c(SCC(=O)Nc3cc(C)cc(C)c3)nc3c(oc4ccccc43)c2=O)cc1	.	26%	i	i	-20%	.
COCCNC(=O)Cn1cc2c(n1)CCC(C)C2 (centres undefined)	-2%	6%	i	i	1%	-1%
CC(=O)c1cccc(NC(=S)NC(=O)c2ccc(Cl)cc2)c1	-3%	4%	.	i	-2%	1%
CCOC(=O)CN1C(c2ccc(O)cc2)Nc2ccc(Br)cc2C1c1ccccc1 (centres undefined)	-3%	20µM*	.	i	-3%	14%
Cc1cc(C)c(NC(=O)CSc2nc3c([nH]c4ccccc43)c(=O)n2C)c(C)c1	.	10%	i	i	-2%	.
CCOC(=O)c1ccccc1NC(=O)CSc1nc2ncccc2[nH]1	.	18%	i	i	0%	.
CCOc1ccc(NC(=O)COC(=O)c2ccccc2OCC(=O)N(C)C)cc1	.	.	.	.	-1%	-3%
CCC1(C)Cc2ccccc2C(Nc2c(C)n(C)n(-c3ccccc3)c2=O)=N1 (centres undefined)	0%	22%	i	i	14µM*	-2%
C=CCC[C@H](Cc1ccc(F)cc1)C(=O)OC[C@@H]1CCCN1C(=O)[C@@H](CC=C)CC(=O)NCCO	-2%	13%	i	i	0%	1%
CCOc1ccc(C(=O)Nc2cc(-c3nc4ccccc4[nH]3)ccc2Cl)cc1[N+](=O)[O-]	0%	4µM*	.	i	?	-14%
COC(=O)[C@H](C(C)C)N1CCc2nnn(Cc3ccccc3)c2-c2cc(F)ccc2S1(=O)=O	.	.	i	.	.	.
SMILES	Mm-Cpn inhibitor	TDP43 rescue	FUS yeast rescue	Abeta yeast res	ClpP mod	aSyn yeast inh
COC(=O)c1cn(NC(=O)/C=C/c2cc(OC)ccc2OC)c(=O)c2ccccc12	-20%	1%	.	i	28µM*	0%
Cc1nnc(Sc2nc3ccccc3o2)c2ccccc12	-2%	14µM*	i	i	0%	?
O=C(Nc1ccc(Br)cc1)Nc1ccccc1F	0%	-9%[0.397 µM]	i	i	.	-10%
NS(=O)(=O)c1cccc(NC(=O)c2cc(-c3cccs3)nc3ccccc23)c1	-3%	18%	i	i	4%	3%
CC(=O)c1cc(C#N)c(NCc2ccccc2)nc1C	-1%	7%	i	i	.	-5%
N#CCC(=O)Nc1ccc(C(=O)OCC(=O)c2ccc3c(c2)OCCO3)cc1	?	17%	i	i	.	-5%
C=CCn1c(SCc2c(F)cccc2Cl)nnc1-c1ccco1	1%	13µM*	i	i	-2%	-1%
COc1cccc(C(=O)Nc2cc(NC(=O)c3cccs3)ccc2C)c1OC	3%	11µM*	i	i	-2%	-10%
Cc1cc(NCCO)c2cc(O)ccc2n1	-7%	-19%	i	i	16µM*	-8%
COc1cc2nc(NC3CCN(C)CC3)nc(N3CCCN(C)CC3)c2cc1OC	.	.	.	.	4%	-4%
Cc1ccccc1NC(=S)NNc1ncc(C(F)(F)F)cc1Cl	50µM*	10%	i	i	-2%	0%
CCCCN1CC(C(=O)NCc2ccc(C)cc2)CC1=O (centres undefined)	0%	-20%	.	i	20µM*	-5%
CC1=C(C(=O)Nc2cc(C)ccn2)C(c2ccc(C)cc2)C2=C(CCCC2=O)N1 (centres undefined)	2%	3%	i	i	28µM*	5%
CCOc1cccc(NC(=O)C2CC(=O)N(CC)C(=Nc3ccc(F)cc3)S2)c1 (centres undefined)	.	22µM*	i	?	2%	?
CC(C)c1ccc(N2C(=O)N(Cc3ccccc3Cl)c3ccccc3S2(=O)=O)cc1	.	11%	i	i	-1%	.
Cc1c(Cl)cccc1NC(CC(=O)c1ccccc1)C(=O)O (centres undefined)	-2%	-4%	.	i	25µM*	?
O=C(CCc1ccccc1)Nc1ccccc1[N+](=O)[O-]	3%	?	i	i	1%	0%
CC(=O)Nc1cccc(NC(=O)Cc2cccs2)c1	0%	0%	i	i	3%	-5%
O=C(OC[C@@H]1CCCN2CCCC[C@H]12)c1cc2ccccc2oc1=O	1%	1%	i	i	25µM*	0%
CCc1ccccc1N(C)C(=O)c1cn(-c2cccc(OC)c2)c(=O)c2ccccc12	.	20µM*	i	i	-22%	.
